# Test results taken from the supplement of paper PMC8728848.
# Only a selection was taken, and the strongest signals are over-represented in it overall.
# B1: Banana lectin (Musa acuminata) (protein)
# chain: MNGAIKVGAWGGNGGSAFDMGPAYRIISVKIFSGDVVDGVDVTFTYYGKTETRHYGGSGGTPHEIVLQEGEYLVGMAGEVANYHGAVVLGKLGFSTNKKAYGPFGNTGGTPFSLPIAAGKISGFFGRGGKFLDAIGVYLEPLEHHHHHH
# Tests used:
# Test in all cases: glycan array binding signal (z-score within array); higher = stronger binding
# Conditions in all cases: glycan notation: IUPAC condensed, linker removed
# [1] = molecular target: Fuc(a1-2)Gal(b1-3)GlcNAc(b1-2)Man(a1-3)[Fuc(a1-2)Gal(b1-3)GlcNAc(b1-2)Man(a1-6)]Man(b1-4)GlcNAc(b1-4)[Fuc(a1-6)]GlcNAc
# Procedure, shortened: (§1)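 Arrays were curated from the Consortium for Functional Glycomics database, 3228 in total, and kept only where the protein sequence was available. Binding is expressed as a within-array Z-score. This score was averaged across arrays of the same protein sequence at different concentrations or buffers and across linkers, and negative values can be read as non-binding.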
# [2] = molecular target: Fuc(a1-2)Gal(b1-4)GlcNAc(b1-2)Man(a1-3)[Fuc(a1-2)Gal(b1-4)GlcNAc(b1-2)Man(a1-6)]Man(b1-4)GlcNAc(b1-4)[Fuc(a1-6)]GlcNAc
# Procedure, shortened: as §1
# [3] = molecular target: Fuc(a1-2)[Gal(a1-3)]Gal(b1-3)GlcNAc(b1-3)GalNAc
# Procedure, shortened: as §1
# [4] = molecular target: Fuc(a1-2)[Gal(a1-3)]Gal(b1-3)GlcNAc(b1-6)GalNAc
# Procedure, shortened: as §1
# [5] = molecular target: Fuc(a1-2)[Gal(a1-3)]Gal(b1-4)GlcNAc(b1-2)Man(a1-3)[Fuc(a1-2)[Gal(a1-3)]Gal(b1-4)GlcNAc(b1-2)Man(a1-6)]Man(b1-4)GlcNAc(b1-4)[Fuc(a1-6)]GlcNAc
# Procedure, shortened: as §1
# [6] = molecular target: Fuc(a1-2)[GalNAc(a1-3)]Gal(b1-3)GlcNAc(b1-3)GalNAc
# Procedure, shortened: as §1
# [7] = molecular target: Fuc(a1-2)[GalNAc(a1-3)]Gal(b1-4)GlcNAc(b1-3)[Fuc(a1-2)[GalNAc(a1-3)]Gal(b1-4)GlcNAc(b1-6)]GalNAc
# Procedure, shortened: as §1
# [8] = molecular target: Fuc(a1-3)[Gal(b1-4)]Glc6S
# Procedure, shortened: as §1
# [9] = molecular target: Fuc(a1-3)[Gal(b1-4)]GlcNAc(b1-3)GalNAc
# Procedure, shortened: as §1
# [10] = molecular target: Fuc(a1-3)[Gal3S(b1-4)]GlcNAc6S
# Procedure, shortened: as §1
# [11] = molecular target: Fuc(a1-3)[GalNAc(b1-4)]GlcNAc
# Procedure, shortened: as §1
# [12] = molecular target: Gal(a1-3)Gal(b1-3)GlcNAc(b1-2)Man
# Procedure, shortened: as §1
# [13] = molecular target: Gal(a1-3)Gal(b1-3)[Fuc(a1-4)]GlcNAc(b1-2)Man(a1-3)[Gal(a1-3)Gal(b1-3)[Fuc(a1-4)]GlcNAc(b1-2)Man(a1-6)]Man(b1-4)GlcNAc(b1-4)GlcNAc
# Procedure, shortened: as §1
# [14] = molecular target: Gal(a1-3)Gal(b1-4)[Fuc(a1-3)]GlcNAc
# Procedure, shortened: as §1
# [15] = molecular target: Gal(a1-4)Gal(b1-4)GlcNAc(b1-2)Man(a1-3)[Gal(a1-4)Gal(b1-4)GlcNAc(b1-2)Man(a1-6)]Man(b1-4)GlcNAc(b1-4)GlcNAc
# Procedure, shortened: as §1
# [16] = molecular target: Gal(b1-3)GlcNAc(a1-3)Gal(b1-4)GlcNAc
# Procedure, shortened: as §1
# [17] = molecular target: Gal(b1-3)GlcNAc(b1-2)[Gal(b1-3)GlcNAc(b1-6)]Man(a1-6)[Gal(b1-3)GlcNAc(b1-2)Man(a1-3)]Man(b1-4)GlcNAc(b1-4)GlcNAc
# Procedure, shortened: as §1
# [18] = molecular target: Gal(b1-3)GlcNAc(b1-3)Gal(b1-4)GlcNAc
# Procedure, shortened: as §1
# [19] = molecular target: Gal(b1-3)GlcNAc(b1-3)Gal(b1-4)[Fuc(a1-3)]GlcNAc
# Procedure, shortened: as §1
# [20] = molecular target: Gal(b1-3)GlcNAc(b1-3)Gal(b1-4)[Fuc(a1-3)]GlcNAc(b1-6)[Gal(b1-3)GlcNAc(b1-3)]Gal(b1-4)Glc
# Procedure, shortened: as §1
# [21] = molecular target: Gal(b1-3)GlcNAc(b1-6)[Gal(b1-3)]GalNAc
# Procedure, shortened: as §1
# [22] = molecular target: Gal(b1-4)GlcNAc(b1-3)Gal(b1-4)Glc
# Procedure, shortened: as §1
# [23] = molecular target: Gal(b1-4)GlcNAc(b1-3)Gal(b1-4)GlcNAc(b1-3)Gal(b1-4)GlcNAc(b1-3)Gal(b1-4)GlcNAc(b1-2)Man(a1-3)[Gal(b1-4)GlcNAc(b1-3)Gal(b1-4)GlcNAc(b1-3)Gal(b1-4)GlcNAc(b1-3)Gal(b1-4)GlcNAc(b1-2)Man(a1-6)]Man(b1-4)GlcNAc(b1-4)[Fuc(a1-6)]GlcNAc
# Procedure, shortened: as §1
# Gal6S(b1-3)GlcNAc = molecular target: Gal6S(b1-3)GlcNAc
# Procedure, shortened: as §1
# GalNAc(a1-3)GalNAc = molecular target: GalNAc(a1-3)GalNAc
# Procedure, shortened: as §1
# [24] = molecular target: Glc(a1-2)Glc(a1-3)Glc(a1-3)Man(a1-2)Man(a1-2)Man(a1-3)[Man(a1-2)Man(a1-3)[Man(a1-2)Man(a1-6)]Man(a1-6)]Man(b1-4)GlcNAc
# Procedure, shortened: as §1
# [25] = molecular target: GlcA(b1-3)GlcNAc(b1-4)GlcA(b1-3)GlcNAc(b1-4)GlcA(b1-3)GlcNAc(b1-4)GlcA(b1-3)GlcNAc(b1-4)GlcA(b1-3)GlcNAc(b1-4)GlcA(b1-3)GlcNAc(b1-4)GlcA(b1-3)GlcNAc(b1-4)GlcA(b1-3)GlcNAc
# Procedure, shortened: as §1
# [26] = molecular target: GlcNAc(a1-3)Gal(b1-4)GlcNAc
# Procedure, shortened: as §1
# [27] = molecular target: GlcNAc(b1-2)Man(a1-3)[GlcNAc(b1-2)Man(a1-6)]Man(b1-4)GlcNAc(b1-4)GlcNAc
# Procedure, shortened: as §1
# [28] = molecular target: GlcNAc(b1-2)Man(a1-3)[Man(a1-3)[Man(a1-6)]Man(a1-6)][GlcNAc(b1-4)]Man(b1-4)GlcNAc(b1-4)GlcNAc
# Procedure, shortened: as §1
binder,measurement,setting,value
B1,glycan array binding signal (z-score),[1],0.041
same,glycan array binding signal (z-score),[2],0.084
same,glycan array binding signal (z-score),[3],-0.22
same,glycan array binding signal (z-score),[4],-0.374
same,glycan array binding signal (z-score),[5],0.595
same,glycan array binding signal (z-score),[6],-0.215
same,glycan array binding signal (z-score),[7],-0.173
same,glycan array binding signal (z-score),[8],-0.211
same,glycan array binding signal (z-score),[9],-0.268
same,glycan array binding signal (z-score),[10],-0.212
same,glycan array binding signal (z-score),[11],-0.132
same,glycan array binding signal (z-score),[12],-0.189
same,glycan array binding signal (z-score),[13],0.245
same,glycan array binding signal (z-score),[14],-0.222
same,glycan array binding signal (z-score),[15],-0.174
same,glycan array binding signal (z-score),[16],3.29
same,glycan array binding signal (z-score),[17],0.504
same,glycan array binding signal (z-score),[18],-0.264
same,glycan array binding signal (z-score),[19],-0.216
same,glycan array binding signal (z-score),[20],-0.216
same,glycan array binding signal (z-score),[21],0.054
same,glycan array binding signal (z-score),[22],-0.22
same,glycan array binding signal (z-score),[23],-0.154
same,glycan array binding signal (z-score),Gal6S(b1-3)GlcNAc,-0.197
same,glycan array binding signal (z-score),GalNAc(a1-3)GalNAc,-0.213
same,glycan array binding signal (z-score),[24],1.56
same,glycan array binding signal (z-score),[25],-0.99
same,glycan array binding signal (z-score),[26],0.842
same,glycan array binding signal (z-score),[27],0.105
same,glycan array binding signal (z-score),[28],-0.039
